Measured values: PubChem BioAssay AID1159580 (chemical genetic matrix, 2015)
Out of some 5,500 compounds screened, about 2,000 (36%) were called active. Another 18% or so got no clear call; they are omitted. Cut-off read from the data, not from the text of the source: active = normalized growth mostly below about 0.91 (no sharp cut-off); inconclusive = no clear call, values can overlap the other calls; inactive = mostly above about 0.92. Some of the results follow.

Test: chemical genetic growth profiling, strain panel (AID 1159580);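 note: tested at 20 µM; growth read once vehicle control cultures reached saturation at 30 °C; 1 = growth at the plate median or of vehicle wells; lower values mean less growth of the strain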
Conditions: S. cerevisiae deletion strains, growth OD

Measured: normalized growth

CC(=O)Nc1ccc(S(=O)(=O)Nc2onc(C)c2C)cc1
inactive: locus YAL021C, strain ccr4, stronger effect = lower value 0.984 | locus YAL026C, strain drs2, stronger effect = lower value 0.976 | locus YAL030W, strain snc1, stronger effect = lower value 0.98 | locus YBL061C, strain skt5, stronger effect = lower value 0.969 | locus YBR009C, strain hhf1, stronger effect = lower value 0.959 | locus YBR023C, strain chs3, stronger effect = lower value 0.97 | locus YBR171W, strain sec66, stronger effect = lower value 0.965 | locus YBR231C, strain swc5, stronger effect = lower value 0.981 | locus YBR279W, strain paf1, stronger effect = lower value 0.968 | locus YCL011C, strain gbp2, stronger effect = lower value 0.973 | locus YCL016C, strain dcc1, stronger effect = lower value 0.969 | locus YCL061C, strain MRC1, stronger effect = lower value 0.985 | locus YCL069W, strain vba3, stronger effect = lower value 0.972 | locus YCR088W, strain abp1, stronger effect = lower value 0.965 | locus YDL005C, strain med2, stronger effect = lower value 0.969 | locus YDL040C, strain nat1, stronger effect = lower value 0.969 | locus YDR001C, strain nth1, stronger effect = lower value 0.963 | locus YDR069C, strain doa4, stronger effect = lower value 0.962 | locus YDR137W, strain rgp1, stronger effect = lower value 0.959 | locus YDR159W, strain sac3, stronger effect = lower value 0.946 | locus YDR195W, strain ref2 0.948 | locus YDR297W, strain sur2, stronger effect = lower value 0.967 | locus YDR334W, strain swr1, stronger effect = lower value 0.975 | locus YDR335W, strain msn5, stronger effect = lower value 0.972 | locus YDR392W, strain spt3, stronger effect = lower value 0.929 | locus YEL003W, strain gim4, stronger effect = lower value 0.974 | locus YEL037C, strain rad23, stronger effect = lower value 0.971 | locus YEL061C, strain CIN8 (second series), stronger effect = lower value 0.956 | locus YER015W, strain faa2, stronger effect = lower value 0.986 | locus YER016W, strain bim1, stronger effect = lower value 0.96 | locus YER111C, strain swi4, stronger effect = lower value 0.975 | locus YER155C, strain BEM2 (second series), stronger effect = lower value 0.971 | locus YFR010W, strain ubp6, stronger effect = lower value 0.959 | locus YGL167C, strain pmr1, stronger effect = lower value 0.968 | locus YGL173C, strain kem1, stronger effect = lower value 0.969 | locus YGL227W, strain vid30, stronger effect = lower value 0.966 | locus YGL240W, strain doc1, stronger effect = lower value 0.981 | locus YGL253W, strain hxk2, stronger effect = lower value 0.994 | locus YHR013C, strain ard1, stronger effect = lower value 0.963 | locus YHR027C, strain rpn1, stronger effect = lower value 0.989 | locus YHR030C, strain SLT2, stronger effect = lower value 0.975 | locus YHR079C, strain IRE1, stronger effect = lower value 0.968 | locus YHR142W, strain chs7, stronger effect = lower value 0.965 | locus YJL092W, strain hpr5, stronger effect = lower value 0.971 | locus YJL095W, strain BCK1 (second series), stronger effect = lower value 0.975 | locus YJL095W, strain BCK1, stronger effect = lower value 1 | locus YJL115W, strain asf1, stronger effect = lower value 0.964 | locus YJL129C, strain trk1, stronger effect = lower value 0.983 | locus YJL154C, strain vps35, stronger effect = lower value 0.965 | locus YJL164C, strain tpk1, stronger effect = lower value 0.982 | locus YJL166W, strain qcr8, stronger effect = lower value 0.983 | locus YJL187C, strain SWE1, stronger effect = lower value 0.97 | locus YJR066W, strain TOR1, stronger effect = lower value 0.908 | locus YKL160W, strain elf1, stronger effect = lower value 0.984 | locus YKR026C, strain gcn3, stronger effect = lower value 0.967 | locus YKR091W, strain srl3, stronger effect = lower value 0.977 | locus YLL001W, strain dnm1, stronger effect = lower value 0.951 | locus YLL026W, stronger effect = lower value 0.961 | locus YLL041C, strain sdh2, stronger effect = lower value 0.978 | locus YLR027C, strain aat2, stronger effect = lower value 0.973 | locus YLR113W, strain HOG1, stronger effect = lower value 0.975 | locus YLR221C, strain rsa3, stronger effect = lower value 0.987 | locus YLR258W, strain gsy2, stronger effect = lower value 0.971 | locus YLR262C, strain YPT6 (second series), stronger effect = lower value 0.98 | locus YLR320W, strain mms22, stronger effect = lower value 0.972 | locus YLR342W, strain FKS1, stronger effect = lower value 0.974 | locus YLR357W, strain rsc2, stronger effect = lower value 0.951 | locus YLR370C, strain arc18, stronger effect = lower value 0.957 | locus YLR384C, strain iki3, stronger effect = lower value 0.962 | locus YML120C, strain ndi1, stronger effect = lower value 0.988 | locus YMR058W, strain fet3, stronger effect = lower value 0.971 | locus YMR125W, strain sto1, stronger effect = lower value 0.937 | locus YMR129W, stronger effect = lower value 0.979 | locus YMR205C, strain PFK2, stronger effect = lower value 0.936 | locus YMR231W, strain pep5, stronger effect = lower value 0.969 | locus YNL071W, strain lat1, stronger effect = lower value 0.975 | locus YNL183C, strain NPR1, stronger effect = lower value 0.926 | locus YNL209W, strain ssb2, stronger effect = lower value 0.975 | locus YNL248C, strain rpa49, stronger effect = lower value 1.02 | locus YNL322C, strain KRE1 (second series), stronger effect = lower value 0.98 | locus YNR049C, strain mso1, stronger effect = lower value 0.969 | locus YOR001W, strain rrp6, stronger effect = lower value 0.985 | locus YOR070C, strain gyp1, stronger effect = lower value 0.977 | locus YOR080W, strain dia2, stronger effect = lower value 0.954 | locus YOR083W, strain WHI5, stronger effect = lower value 0.997 | locus YOR106W, strain vam3, stronger effect = lower value 0.996 | locus YOR231W, strain MKK1, stronger effect = lower value 0.989 | locus YOR265W, strain rbl2, stronger effect = lower value 0.973 | locus YOR270C, strain vph1, stronger effect = lower value 0.922 | locus YOR290C, strain snf2, stronger effect = lower value 0.964 | locus YPL051W, strain arl3, stronger effect = lower value 0.985 | locus YPL078C, strain atp4, stronger effect = lower value 0.981 | locus YPL106C, strain sse1, stronger effect = lower value 0.97 | locus YPL240C, strain hsp82, stronger effect = lower value 0.99 | locus YPL256C, strain CLN2, stronger effect = lower value 0.955
